IL-1B inflam inh: inhibitors of inflammasome signaling (IL-1 beta secretion); THP-1 LPS/ATP IL-1B secretion, AlphaLISA, 16 h; stronger effect = lower value; activity change, % at 57.5 µM; hit rate 4.7% among 360,000; in the data active = activity change below about -50%; inconclusive = mostly about -30% to -49%
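THP-1 cells pretreated 1 hr with compounds (up to 57.5 uM final), then stimulated with LPS (250 ng/mL final) plus ATP (1.25 mM final); secreted IL-1B measured by AlphaLISA after 16 hr, decreased signal indicating inhibition.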
HT1080 IDH1KD tx: toxicity to HT-1080 IDH1 knockdown cells (counter line). hit rate 2% among 360,000. Potency, µM (series often up to 46.1 µM), without a hit: at the top dose activity, negative = toxicity, most hits filed as cytotoxic. AID 686971. HT-1080 IDH1 knockdown viability, ATP luminescence, 48 h;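 note: potency is the fitted concentration of half-maximal effect; 0% = DMSO wells and -100% = cell-free medium wells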
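IDH1KD HT-1080 cells, 750/well, RPMI + 5% FBS; compound pinned after 2 h settling; 48 h, 37 °C; CellTiter-Glo luminescence; % activity normalised to DMSO and no-cell wells; curves fitted, classed by r2 and efficacy.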
DT40 TDP1 no CPT: qHTS for Inhibitors of human tyrosyl-DNA phosphodiesterase 1 (TDP1): qHTS in cells in absence of CPT | Potency, µM (titrated, usually from 46.2 µM), for inactives: top-dose activity change, negative = growth inhibition, actives largely listed as inhibitors | hit rate 15% among 420,000 | DT40 Tdp1-/- hTDP1 cells, no CPT, ATP luminescence, 48 h; note: potency is the fitted concentration of half-maximal effect; nearly all actives have a fitted effect of over 55% in size
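Camptothecin absent (DMSO only). Human TDP1-complemented DT40 knockout cells, 400 cells/well, 37 °C for minimum 48 hr; ATP measured via CellTiter-Glo, 30 min dark incubation, luminescence.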
HT1080-NT tox: kills 2HG-producing HT-1080-NT fibrosarcoma cells; Potency, µM (top dose mostly 46.1 µM), inactives show at the top dose activity, negative = less viability, actives largely listed as cytotoxic; HT-1080-NT fibrosarcoma viability, CellTiter-Glo ATP luminescence, 48 h; hit rate 1.6% among 360,000;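 note: NT is the 2HG producing partner of a matched IDH1 knockdown line; potency is the fitted concentration of half-maximal effect; 0% = DMSO-treated cells and -100% = media-only wells without cells; nearly all actives have a fitted effect of over 55% in size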
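Luminescent CellTiter-Glo readout after 48 hours of compound exposure at 37 degrees C defined viability of HT-1080-NT cells. Activity was normalized to DMSO wells and cell-free media wells; concentration-response curves were fitted and assigned curve classes.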
DT40 TDP1 CPT: growth inhibition of DT40 Tdp1-/-;hTDP1 cells with camptothecin (screen for TDP1 inhibitors). AID 686979. chicken DT40 Tdp1-/-;hTDP1 cells + 20 nM CPT, ATP luminescence, 48 h. hit rate 12% among 420,000. Potency, µM (highest dose often 46.2 µM), without a hit: at the highest dose activity change, negative = growth inhibition, most hits filed as inhibitors; note: potency is the fitted concentration of half-maximal effect; nearly all actives have a fitted effect of over 55% in size
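Cell growth measured by CellTiter-Glo luminescence after a minimum 48 h, 37 C compound exposure with 20 nM CPT in Tdp1-knockout DT40 cells stably expressing hTDP1, seeded 400/well; qHTS titration format.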
12-LOX inh: blocks human arachidonate 12S-lipoxygenase; purified 12hLO, xylenol orange hydroperoxide absorbance; P18054; hit rate 1.1% among 580,000; AID 1671190; Potency, µM (doses to about 108 µM), for inactives: top-dose activity change, negative = inhibition, actives largely listed as inhibitors; note: potency is the fitted concentration of half-maximal effect
Target sequence (P18054 whole entry, looked up): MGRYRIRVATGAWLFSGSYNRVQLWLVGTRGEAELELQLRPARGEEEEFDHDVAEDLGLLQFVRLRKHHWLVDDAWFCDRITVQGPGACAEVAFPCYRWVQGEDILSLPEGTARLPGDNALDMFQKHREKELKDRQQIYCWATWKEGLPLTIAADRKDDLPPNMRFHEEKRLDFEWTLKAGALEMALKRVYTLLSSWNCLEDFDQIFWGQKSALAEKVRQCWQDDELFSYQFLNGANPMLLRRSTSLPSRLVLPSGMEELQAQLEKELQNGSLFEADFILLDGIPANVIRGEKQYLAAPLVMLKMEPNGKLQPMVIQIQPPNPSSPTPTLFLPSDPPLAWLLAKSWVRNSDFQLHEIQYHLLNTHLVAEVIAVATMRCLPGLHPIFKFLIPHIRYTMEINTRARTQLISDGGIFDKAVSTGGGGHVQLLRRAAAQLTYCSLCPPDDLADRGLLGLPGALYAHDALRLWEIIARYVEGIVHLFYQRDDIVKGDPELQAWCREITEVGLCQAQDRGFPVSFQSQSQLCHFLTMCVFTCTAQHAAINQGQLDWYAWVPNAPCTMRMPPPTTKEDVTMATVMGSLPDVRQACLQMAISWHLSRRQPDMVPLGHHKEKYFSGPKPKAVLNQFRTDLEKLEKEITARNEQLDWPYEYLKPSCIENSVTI
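Hydroperoxide product was detected by ferrous iron/xylenol orange as the 573 to 405 nm absorbance ratio. Arachidonic acid at 40 uM (final) was turned over for 30 min at room temperature by 150 nM human 12hLO, pH 7.0 Hepes buffer, after 15 min compound preincubation.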
Numbers without * were called inactive; ? = inconclusive; nt = no result shown; [ ] = dose if it differs, or a comment. This is one part of a sample in which hits are shown more often than they occur. Unless noted, calls come from the whole dose curve; as a rule, active = well fitted curve in the direction sought with a large enough effect; inconclusive = small, poorly fitted or top-dose-only effect, or another doubt; inactive = no such curve, though single readings can be large; an effect the other way counts as inactive or inconclusive. Unless noted, % is set by controls: 0 for no effect and ±100 for the full control effect.

SMILES	IL-1B inflam inh	HT1080 IDH1KD tx	DT40 TDP1 no CPT	HT1080-NT tox	DT40 TDP1 CPT	12-LOX inh
O=S1(=O)c2c(NCc3ccco3)cccc2Oc2ccccc2CN1Cc1cn(Cc2ccc(C(F)(F)F)cc2)nn1	nt	nt	nt	nt	nt	43%
Cc1cc(/C=C(\C#N)C(=O)NCC2CCCO2)c(C)n1-c1ccc(Cl)cc1 (stereo not drawn)	-2	?	?	-11%	10µM*	0%
Cc1cc(C)cc(N(CC(=O)Nc2ccccc2)C2=NC3CS(=O)(=O)CC3S2)c1 (stereo not drawn)	-94*	5%	?	0%	?	4%
CC(c1ccco1)N(C(=O)c1ccc(Cl)c([N+](=O)[O-])c1)c1ccccn1 (stereo not drawn)	-14	-10%	21µM*	-5%	21µM*	-18%
CCOc1ccc(S(=O)(=O)N2C[C@@H](F)C[C@H]2C(=O)N2CCc3ccccc3C2)cc1	nt	nt	nt	nt	nt	1%
CN1[C@@H](CCC(=O)NCc2ccc(F)cc2)CNC(=O)[C@@H]2[C@H]1CCN2Cc1ncc[nH]1	nt	nt	nt	nt	nt	126%[176 µM]
CCOc1ccc(C(=O)NCCc2sc(-c3cccc(F)c3)nc2C)cc1OCC	nt	nt	?	nt	18µM*	-29%
Cc1ccccc1-c1nccc(-n2ccnc2)n1	nt	nt	1%	nt	2%	7.9µM*
CC(C)(C)c1[nH]nc2c1C(c1cccnc1)C(C#N)=C(N)O2 (stereo not drawn)	?	3%	-9%	8%	-2%	-7%
CC(=O)N1CC2(CCCN(C(=O)CCC(=O)O)C2)Cc2ccccc21 (stereo not drawn)	nt	nt	nt	nt	nt	9%[6.33 µM]
CCC1(CC)Cc2ccccc2C(N)=C1C#N	23	-12%	21µM*	-12%	21µM*	147%
COCc1noc([C@@H]2CC(F)(F)CN2C(=O)Cc2ccc(F)cc2)n1	nt	nt	nt	nt	nt	51%
COc1ccc(-c2noc(N3CCN(c4cccc(Cl)c4)CC3)n2)cc1OC	nt	nt	8.2µM*	nt	?	-10%
Cc1ccc(-c2nc(CCNC(=O)C(=O)Nc3ccc(F)cc3F)cs2)cc1	nt	nt	?	nt	-25%	-17%
COC(=O)c1sccc1S(=O)(=O)N(CC(=O)Nc1cccc(C)c1C)c1ccc(C)c(C)c1	nt	nt	23µM*	nt	21µM*	-10%
CCN(CC)c1ccc(S(=O)(=O)N2CCCCC2)cc1NC(=O)C1CSC2(C)CCC(=O)N12 (stereo not drawn)	-50*	-6%	9.2µM*	-7%	?	31%
COc1ccccc1CN(Cc1cc2cc(C)cc(C)c2[nH]c1=O)Cc1nnnn1CC1CCCO1 (stereo not drawn)	0	?	23µM*	?	?	-20%
O=C(Nc1ccccc1Cl)c1cc(C2CCCN(C(=O)C3CCCCC3)C2)on1 (stereo not drawn)	-3	?	?	2%	?	?
CCN1C(=NCC2CC2)N[C@@H](c2cccc(C(F)(F)F)c2)C(C(=O)OC)=C1C	nt	-8%	10µM*	-10%	?	nt
O=C1CCN(Cc2ccc(Br)cc2)CCN1[C@H](CO)Cc1ccccc1	-2	0%	?	6%	20µM*	-40%
COc1ccc(N(CC(=O)Nc2ccc(C)cc2C)S(=O)(=O)c2c(C)n[nH]c2C)cc1	-1	?	18µM*	-16%	-11%	19%
CCCCCNC(=O)C(C1CC1)n1c(=O)c(-c2ccco2)nc2ccccc21 (stereo not drawn)	15	3%	13µM*	-11%	15µM*	35µM*
COc1cc2[nH]c3c(OC)ncnc3c2cc1OC	-17	-4%	-19%	8%	-12%	70%
O=C1CC(SCc2nc3ccccc3[nH]2)C(=O)N1c1cccc(Cl)c1 (stereo not drawn)	11	19%	13µM*	13%	?	0%
C=CCN(CC(=O)NC(=O)NC)Cc1cccs1	nt	nt	nt	nt	nt	2%
COc1cccc(C(c2sc3nc(C)nn3c2O)N2CCc3ccccc3C2)c1 (stereo not drawn)	23	3%	?	21%	?	32µM*
C=CCN1C(=O)/C(=C/c2ccc(-c3ccc(F)cc3)o2)SC1=S	1	1%	-15%	7%	-2%	45µM*
CC1=C(C(=O)N(C(C)C)C(C)C)CC(CC(=O)NCC2CCCCC2)C(=O)N1Cc1ccc(F)cc1 (stereo not drawn)	?	-9%	18µM*	-11%	16µM*	-25%
Cc1ccccc1-c1cc2nc(NCCOc3ccccc3)n(C)c(=O)c2s1	21	28%	?	7%	?	-12%
O=C(NCc1ccc(F)cc1)c1cc(C2CCCN(C(=O)c3ccc4c(c3)CCO4)C2)on1 (stereo not drawn)	-1	-8%	23µM*	-24%	18µM*	1%
